Measurements reported in article PMC11062922 (Nature Chemical Biology, 2023).
Read-outs that look alike come from different tables or passages of the source.

Experiments:
[1] = system: FLT4; conditions: read-out: apparent Kd, n = 1
[2] = system: IRAK4; conditions: read-out: apparent Kd, n = 1
[3] = compound concentrations:100 nM and 1000 nM (sheet 'Lestaurtinib' of Supplementary Table 1),run:Lestaurtinib_02364_R3,Plate:MR002
[4] = compound concentrations:100 nM and 1000 nM (sheet 'Lestaurtinib' of Supplementary Table 1),run:Lestaurtinib_02381_R1,Plate:MR004
[5] = compound concentrations:100 nM and 1000 nM (sheet 'Lestaurtinib' of Supplementary Table 1),run:Lestaurtinib_02381_R2,Plate:MR004
[6] = compound concentrations:100 nM and 1000 nM (sheet 'Lestaurtinib' of Supplementary Table 1),run:Lestaurtinib_02407_R2,Plate:MR005
[7] = compound concentrations:100 nM and 1000 nM (sheet 'Lestaurtinib' of Supplementary Table 1),run:Lestaurtinib_02422_R1,Plate:MR006
[8] = compound concentrations:100 nM and 1000 nM (sheet 'Lestaurtinib' of Supplementary Table 1),run:Lestaurtinib_02437_R2,Plate:MR007
[9] = compound concentrations:100 nM and 1000 nM (sheet 'Lestaurtinib' of Supplementary Table 1),run:Lestaurtinib_02438_R1,Plate:MR008

In the case of Lestaurtinib, the potency estimated from few doses [1, 3] is reported as 199 nM, the potency estimated from few doses ([1]; compound concentrations:100 nM and 1000 nM (sheet 'Lestaurtinib' of Supplementary Table 1),run:Lestaurtinib_02367_R2,Plate:MR003) is reported as 462 nM and the potency estimated from few doses ([1]; compound concentrations:100 nM and 1000 nM (sheet 'Lestaurtinib' of Supplementary Table 1),run:Lestaurtinib_02367_R3,Plate:MR003) is reported as 74.5 nM. It also gave a potency estimated from few doses [1, 4] of 202 nM, a potency estimated from few doses [1, 5] of 158 nM and a potency estimated from few doses [1, 6] of 157 nM. It also gave a potency estimated from few doses [1, 7] of 289 nM, a potency estimated from few doses ([1]; compound concentrations:100 nM and 1000 nM (sheet 'Lestaurtinib' of Supplementary Table 1),run:Lestaurtinib_02422_R2,Plate:MR006) of 26 nM and a potency estimated from few doses ([1]; compound concentrations:100 nM and 1000 nM (sheet 'Lestaurtinib' of Supplementary Table 1),run:Lestaurtinib_02437_R1,Plate:MR007) of 520 nM. The potency estimated from few doses [1, 8] was 1240 nM, the potency estimated from few doses [1, 9] was 25.6 nM and the potency estimated from few doses ([1]; compound concentrations:100 nM and 1000 nM (sheet 'Lestaurtinib' of Supplementary Table 1),run:Lestaurtinib_02443_R3,Plate:MR009) was 154 nM. It also gave a potency estimated from few doses ([1]; compound concentrations:100 nM and 1000 nM (sheet 'Lestaurtinib' of Supplementary Table 1),run:Lestaurtinib_02473_R1,Plate:MR010) of 310 nM, a potency estimated from few doses ([1]; compound concentrations:100 nM and 1000 nM (sheet 'Lestaurtinib' of Supplementary Table 1),run:Lestaurtinib_02473_R2,Plate:MR010) of 316 nM and a potency estimated from few doses ([1]; compound concentrations:100 nM and 1000 nM (sheet 'Lestaurtinib' of Supplementary Table 1),run:Lestaurtinib_02482_R3,Plate:MR011) of 229 nM. The potency estimated from few doses ([1]; compound concentrations:100 nM and 1000 nM (sheet 'Lestaurtinib' of Supplementary Table 1),run:Lestaurtinib_02487_R2,Plate:MR012) was 131 nM, the potency estimated from few doses ([1]; compound concentrations:100 nM and 1000 nM (sheet 'Lestaurtinib' of Supplementary Table 1),run:Lestaurtinib_02566_R1,Plate:MR014) was 1590 nM and the potency estimated from few doses ([1]; compound concentrations:100 nM and 1000 nM (sheet 'Lestaurtinib' of Supplementary Table 1),run:Lestaurtinib_02566_R2,Plate:MR014) was 90.7 nM. For the same substance, the potency estimated from few doses ([1]; compound concentrations:100 nM and 1000 nM (sheet 'Lestaurtinib' of Supplementary Table 1),run:Lestaurtinib_02566_R3,Plate:MR014) was 77.7 nM, the potency estimated from few doses ([1]; compound concentrations:100 nM and 1000 nM (sheet 'Lestaurtinib' of Supplementary Table 1),run:Lestaurtinib_02577_R2,Plate:MR016) was 225 nM and the potency estimated from few doses ([1]; compound concentrations:100 nM and 1000 nM (sheet 'Lestaurtinib' of Supplementary Table 1),run:Lestaurtinib_02577_R3,Plate:MR016) was 160 nM. The potency estimated from few doses ([1]; compound concentrations:100 nM and 1000 nM (sheet 'Lestaurtinib' of Supplementary Table 1),run:Lestaurtinib_02584_R1,Plate:MR017) was 396 nM, the potency estimated from few doses ([1]; compound concentrations:100 nM and 1000 nM (sheet 'Lestaurtinib' of Supplementary Table 1),run:Lestaurtinib_02584_R2,Plate:MR017) was 124 nM and the potency estimated from few doses ([1]; compound concentrations:100 nM and 1000 nM (sheet 'Lestaurtinib' of Supplementary Table 1),run:Lestaurtinib_02584_R3,Plate:MR017) was 434 nM. It also gave a potency estimated from few doses ([1]; compound concentrations:100 nM and 1000 nM (sheet 'Lestaurtinib' of Supplementary Table 1),run:Lestaurtinib_02601_R1,Plate:MR018) of 286 nM, a potency estimated from few doses ([1]; compound concentrations:100 nM and 1000 nM (sheet 'Lestaurtinib' of Supplementary Table 1),run:Lestaurtinib_02601_R2,Plate:MR018) of 202 nM and a potency estimated from few doses ([1]; compound concentrations:100 nM and 1000 nM (sheet 'Lestaurtinib' of Supplementary Table 1),run:Lestaurtinib_02601_R3,Plate:MR018) of 86 nM. It also gave a potency estimated from few doses ([1]; compound concentrations:100 nM and 1000 nM (sheet 'Lestaurtinib' of Supplementary Table 1),run:Lestaurtinib_02606_R3,Plate:MR019) of 231 nM, a potency estimated from few doses ([1]; compound concentrations:100 nM and 1000 nM (sheet 'Lestaurtinib' of Supplementary Table 1),run:Lestaurtinib_02624_R1,Plate:MR020) of 358 nM and a potency estimated from few doses ([1]; compound concentrations:100 nM and 1000 nM (sheet 'Lestaurtinib' of Supplementary Table 1),run:Lestaurtinib_02624_R2,Plate:MR020) of 135 nM. The potency estimated from few doses ([1]; compound concentrations:100 nM and 1000 nM (sheet 'Lestaurtinib' of Supplementary Table 1),run:Lestaurtinib_02624_R3,Plate:MR020) was 359 nM, the potency estimated from few doses ([1]; compound concentrations:100 nM and 1000 nM (sheet 'Lestaurtinib' of Supplementary Table 1),run:Lestaurtinib_02724_R2,Plate:MR021) was 319 nM and the potency estimated from few doses ([1]; compound concentrations:100 nM and 1000 nM (sheet 'Lestaurtinib' of Supplementary Table 1),run:Lestaurtinib_02741_R2,Plate:MR023) was 701 nM. The potency estimated from few doses ([1]; compound concentrations:100 nM and 1000 nM (sheet 'Lestaurtinib' of Supplementary Table 1),run:Lestaurtinib_02748_R1,Plate:MR024) was 330 nM, the potency estimated from few doses ([1]; compound concentrations:100 nM and 1000 nM (sheet 'Lestaurtinib' of Supplementary Table 1),run:Lestaurtinib_02748_R2,Plate:MR024) was 521 nM and the potency estimated from few doses ([1]; compound concentrations:100 nM and 1000 nM (sheet 'Lestaurtinib' of Supplementary Table 1),run:Lestaurtinib_02748_R3,Plate:MR024) was 161 nM. The potency estimated from few doses ([1]; compound concentrations:100 nM and 1000 nM (sheet 'Lestaurtinib' of Supplementary Table 1),run:Lestaurtinib_02752_R1,Plate:MR025) was 310 nM, the potency estimated from few doses ([1]; compound concentrations:100 nM and 1000 nM (sheet 'Lestaurtinib' of Supplementary Table 1),run:Lestaurtinib_02752_R3,Plate:MR025) was 254 nM and the potency estimated from few doses ([1]; compound concentrations:100 nM and 1000 nM (sheet 'Lestaurtinib' of Supplementary Table 1),run:Lestaurtinib_02765_R2,Plate:MR026) was 162 nM. For the same substance, the potency estimated from few doses ([1]; compound concentrations:100 nM and 1000 nM (sheet 'Lestaurtinib' of Supplementary Table 1),run:Lestaurtinib_02765_R3,Plate:MR026) was 400 nM, the potency estimated from few doses ([1]; compound concentrations:100 nM and 1000 nM (sheet 'Lestaurtinib' of Supplementary Table 1),run:Lestaurtinib_02766_R1,Plate:MR027) was 350 nM and the potency estimated from few doses ([1]; compound concentrations:100 nM and 1000 nM (sheet 'Lestaurtinib' of Supplementary Table 1),run:Lestaurtinib_02766_R3,Plate:MR027) was 237 nM. The potency estimated from few doses ([1]; compound concentrations:100 nM and 1000 nM (sheet 'Lestaurtinib' of Supplementary Table 1),run:Lestaurtinib_02768_R1,Plate:MR028) was 180 nM, the potency estimated from few doses ([1]; compound concentrations:100 nM and 1000 nM (sheet 'Lestaurtinib' of Supplementary Table 1),run:Lestaurtinib_02768_R2,Plate:MR028) was 389 nM and the potency estimated from few doses ([1]; compound concentrations:100 nM and 1000 nM (sheet 'Lestaurtinib' of Supplementary Table 1),run:Lestaurtinib_02768_R3,Plate:MR028) was 493 nM. The potency estimated from few doses ([1]; compound concentrations:100 nM and 1000 nM (sheet 'Lestaurtinib' of Supplementary Table 1),run:Lestaurtinib_02795_R1,Plate:MR022) was 391 nM, the potency estimated from few doses ([1]; compound concentrations:100 nM and 1000 nM (sheet 'Lestaurtinib' of Supplementary Table 1),run:Lestaurtinib_02795_R2,Plate:MR022) was 229 nM and the potency estimated from few doses ([1]; compound concentrations:100 nM and 1000 nM (sheet 'Lestaurtinib' of Supplementary Table 1),run:Lestaurtinib_02795_R3,Plate:MR022) was 297 nM. It also gave a potency estimated from few doses ([1]; compound concentrations:100 nM and 1000 nM (sheet 'Lestaurtinib' of Supplementary Table 1),run:Lestaurtinib_02802_R1,Plate:MR029) of 183 nM, a potency estimated from few doses ([1]; compound concentrations:100 nM and 1000 nM (sheet 'Lestaurtinib' of Supplementary Table 1),run:Lestaurtinib_02896_R1,Plate:MR030) of 159 nM and a potency estimated from few doses ([1]; compound concentrations:100 nM and 1000 nM (sheet 'Lestaurtinib' of Supplementary Table 1),run:Lestaurtinib_02896_R2,Plate:MR030) of 151 nM. It also gave a potency estimated from few doses ([1]; compound concentrations:100 nM and 1000 nM (sheet 'Lestaurtinib' of Supplementary Table 1),run:Lestaurtinib_02896_R3,Plate:MR030) of 372 nM, a potency estimated from few doses ([1]; compound concentrations:100 nM and 1000 nM (sheet 'Lestaurtinib' of Supplementary Table 1),run:Lestaurtinib_03172_R3,Plate:MR031) of 131 nM and a potency estimated from few doses ([1]; compound concentrations:100 nM and 1000 nM (sheet 'Lestaurtinib' of Supplementary Table 1),run:Lestaurtinib_03252_R1,Plate:MR032) of 229 nM. For the same substance, the potency estimated from few doses ([1]; compound concentrations:100 nM and 1000 nM (sheet 'Lestaurtinib' of Supplementary Table 1),run:Lestaurtinib_03252_R2,Plate:MR032) was 76.2 nM, the potency estimated from few doses ([1]; compound concentrations:100 nM and 1000 nM (sheet 'Lestaurtinib' of Supplementary Table 1),run:Lestaurtinib_03260_R1,Plate:MR033) was 162 nM and the potency estimated from few doses ([1]; compound concentrations:100 nM and 1000 nM (sheet 'Lestaurtinib' of Supplementary Table 1),run:Lestaurtinib_03260_R3,Plate:MR033) was 388 nM. It also gave a potency estimated from few doses ([2]; compound concentrations:100 nM and 1000 nM (sheet 'Lestaurtinib' of Supplementary Table 1),run:Lestaurtinib_02339_R2,Plate:MR001) of 146 nM, a potency estimated from few doses ([2]; compound concentrations:100 nM and 1000 nM (sheet 'Lestaurtinib' of Supplementary Table 1),run:Lestaurtinib_02339_R3,Plate:MR001) of 62 nM and a potency estimated from few doses ([2]; compound concentrations:100 nM and 1000 nM (sheet 'Lestaurtinib' of Supplementary Table 1),run:Lestaurtinib_02364_R1,Plate:MR002) of 77.8 nM. The potency estimated from few doses [2, 3] was 95 nM, the potency estimated from few doses [2, 4] was 93.9 nM and the potency estimated from few doses [2, 5] was 76.7 nM. For the same substance, the potency estimated from few doses ([2]; compound concentrations:100 nM and 1000 nM (sheet 'Lestaurtinib' of Supplementary Table 1),run:Lestaurtinib_02381_R3,Plate:MR004) was 65.8 nM, the potency estimated from few doses ([2]; compound concentrations:100 nM and 1000 nM (sheet 'Lestaurtinib' of Supplementary Table 1),run:Lestaurtinib_02407_R1,Plate:MR005) was 69.8 nM and the potency estimated from few doses [2, 6] was 55.3 nM. The potency estimated from few doses ([2]; compound concentrations:100 nM and 1000 nM (sheet 'Lestaurtinib' of Supplementary Table 1),run:Lestaurtinib_02407_R3,Plate:MR005) was 85.3 nM, the potency estimated from few doses [2, 7] was 136 nM and the potency estimated from few doses ([2]; compound concentrations:100 nM and 1000 nM (sheet 'Lestaurtinib' of Supplementary Table 1),run:Lestaurtinib_02422_R3,Plate:MR006) was 131 nM. The potency estimated from few doses [2, 8] was 140 nM, the potency estimated from few doses [2, 9] was 79.9 nM and the potency estimated from few doses ([2]; compound concentrations:100 nM and 1000 nM (sheet 'Lestaurtinib' of Supplementary Table 1),run:Lestaurtinib_02443_R1,Plate:MR009) was 113 nM.
